Test results reported in PubChem BioAssay (NCATS).
Records with an inconclusive call do not appear. Active and inactive are the calls of the source. The call rests on the fitted dose curve; in most records, active means well fitted curve in the direction sought with a large enough effect; inconclusive means small, poorly fitted or top-dose-only effect, or another doubt; inactive means no such curve, though single readings can be large; an effect the other way counts as inactive or inconclusive.

The compounds below were run against Aldehyde dehydrogenase, mitochondrial (Homo sapiens) (UniProt P05091) (assay: qHTS for Inhibitors of the Aldehyde Dehydrogenase Family (ALDH2) Primary screen (AID 2061308;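 further: plate controls were vehicle for no effect and reference inhibitor for full effect; nearly all actives have a fitted effect of over 55% in size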)). Conditions: ALDH2 enzyme inhibition qHTS, 1536-well; series mostly up to 56 µM; activity change, negative = inhibition: at the top concentration.
For `O=[N+]([O-])c1cccc2[nH]c(CNc3nc(N4CCOCC4)nc4c3ncn4-c3ccsc3)nc12`, the “activity change, negative = inhibition” value was -22.3% (inactive).
With `C/C=C/C=C/C(=O)O[C@@H]1C=C2COC(=O)[C@]2(O)[C@@]2(C)CCCC(C)(C)[C@H]12` the “activity change, negative = inhibition” value was -6.57% (inactive).
`CC(C)c1ccc2c(c1)C(O)CC1C(C)(CO)CCCC21C` (configuration not stated) was tested, and the “activity change, negative = inhibition” value was -1.93% (inactive).
For `C=C(C(=O)O)C1CC(OC(=O)CC(C)CC)C2(C)CCCC(=C)C2C1` (configuration not stated), the “activity change, negative = inhibition” value was 4.43% (inactive).

What follows are compounds tested against Retinaldehyde dehydrogenase 3 (Homo sapiens) (UniProt P47895) (assay: qHTS for Inhibitors of the Aldehyde Dehydrogenase Family (ALDH1A3) Primary screen (AID 2061315;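 further: plate controls were DMSO vehicle for no effect and reference inhibitor for full effect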)). Conditions: ALDH inhibition qHTS; series mostly up to 56 µM; activity change, negative = inhibition: at the top concentration.
With `CC(C)CC(=O)NCCn1cc(C(=O)O)c(=O)cc1C(O)c1ccccc1` (configuration not stated) the “activity change, negative = inhibition” value was 13% (inactive).
`CC(=O)OC(C)(C)/C=C/C(=O)[C@](C)(O)[C@H]1C(O)C[C@@]2(C)[C@@H]3CC=C4[C@@H](C=C(O[C@@H]5O[C@H](CO)[C@@H](O)[C@H](O)[C@H]5O)C(=O)C4(C)C)[C@]3(C)C(=O)C[C@]12C` (some centres not stated) was tested, and the “activity change, negative = inhibition” value was 6.67% [at 16.9 µM] (inactive).
With `CC(C)(C)NS(=O)(=O)c1ccc(-c2ccc3[nH]nc(N)c3c2)cc1` the “activity change, negative = inhibition” value was 10.2% (inactive).
In the case of `CC1=C(COC2OC(CO)C(O)C(O)C2O)C(C(CO)C(=O)O)CC1` (configuration not stated), the “activity change, negative = inhibition” value is reported as -4% (inactive).
`COc1ccc([C@H]2OC[C@H]3[C@@H]2CO[C@@H]3c2ccc(O[C@@H]3O[C@H](CO)C(O)[C@H](O)[C@H]3O)c(OC)c2)cc1OC` (some centres not stated) was tested, and the “activity change, negative = inhibition” value was 6.44% [at 28 µM] (inactive).
In the case of `C[C@@]1(C(=O)O)CCC[C@@]2(C)C3=CC[C@H]4C[C@@]3(CC[C@H]12)CC4(O)CO` (some centres not stated), the “activity change, negative = inhibition” value is reported as -2.38% (inactive).
With `O=C(N[C@@H]1CCCc2c1cnn2-c1ccc(F)cc1F)c1ccccn1` the “activity change, negative = inhibition” value was -3.59% (inactive).
With `C=C1C(=O)O[C@@H]2C[C@@H](C)[C@]34C[C@]5(C(=O)O[C@H]6CC(C)=C([C@H](C)CCCO)[C@H](OC(=O)C(C)CC)[C@H]65)[C@@H](C(C)=C3C[C@@H]12)[C@H]4OC(C)=O` (some centres not stated) the “activity change, negative = inhibition” value was 2.01% [at 16.9 µM] (inactive).
In the case of `CC1CC2(O)OC(=O)C3=C2C(CCC3)[C@@]12C[C@@H](c1ccoc1)OC2=O` (some centres not stated), the “activity change, negative = inhibition” value is reported as -19.7% (inactive).
With `CC(C)=CCC[C@](C)(O[C@@H]1O[C@H](CO[C@@H]2OC[C@@H](O)[C@H](O)[C@H]2O)[C@@H](O)[C@H](O)[C@H]1O)[C@H]1CC[C@]2(C)[C@@H]1[C@H](O)C[C@@H]1[C@@]3(C)CC[C@H](O[C@@H]4O[C@H](CO)[C@@H](O)[C@H](O)[C@H]4O)C(C)(C)[C@@H]3CC[C@]12C` the “activity change, negative = inhibition” value was -28.2% [at 28 µM] (inactive).
In the case of `C=C(C)[C@@H]1CC[C@]2(CO)CC[C@]3(C)[C@H](CC[C@@H]4[C@@]5(C)CC[C@H](O)C(C)(C)[C@@H]5CC[C@]43C)[C@@H]12`, the “activity change, negative = inhibition” value is reported as 10.9% [at 28 µM] (inactive).
In the case of `COc1cc(C)c(C(=O)Oc2cc(C)c(C(=O)Oc3cc(C)c(C(=O)NC(C)C(=O)O)c(O)c3)c(O[C@@H]3O[C@H](CO)[C@@H](O)[C@H](O)[C@H]3OC(C)=O)c2)c(OC)c1` (some centres not stated), the “activity change, negative = inhibition” value is reported as -8.42% [at 16.9 µM] (inactive).
For `CC(C)C(=O)O[C@@H]1[C@@H](O)[C@@H](O[C@H]2O[C@H](CO)[C@@H](O)[C@H](O)[C@H]2O)O[C@H](CO)[C@H]1O`, the “activity change, negative = inhibition” value was 7.75% [at 28 µM] (inactive).
In the case of `C=C1C(=O)OC2C=C(C)CC/C=C(\CO)CC(O)C12` (configuration not stated), the “activity change, negative = inhibition” value is reported as -20.8% (inactive).
With `CC(C)=CCC/C(C)=C/CO[C@@H]1O[C@H](CO)[C@@H](O)[C@H](O)[C@H]1O` the “activity change, negative = inhibition” value was 6.04% (inactive).
`CC1(C)OC[C@H](NC(=O)Nc2ccc(Br)cc2Br)[C@H](c2ccccc2)O1` was tested, and the “activity change, negative = inhibition” value was -8.16% (inactive).
For `CC1(C)CC[C@]2(C(=O)O[C@@H]3O[C@H](CO)[C@@H](O)[C@H](O)[C@H]3O)CC[C@]3(C)C(=CCC4[C@@]5(C)C[C@H](O)[C@H](O[C@@H]6OC[C@@H](O)[C@H](O)[C@H]6O)[C@@](C)(CO)C5CC[C@]43C)C2C1` (some centres not stated), the “activity change, negative = inhibition” value was -1.38% [at 16.9 µM] (inactive).
With `Cc1cc2c(cc1N1C(=O)c3cccc4c(CCCO)ccc(c34)C1=O)n(C)c(=O)n2C` the “activity change, negative = inhibition” value was -3.89% [at 16.9 µM] (inactive).
For `C[C@H]1CC[C@@H]2N(C1)C[C@@H]1[C@H]([C@@H](O)[C@H](O)[C@]3(O)[C@H]1C[C@@]14OC5(O)[C@@H](C[C@@H](O)[C@@H]31)[C@]4(C)CC[C@@H]5O)[C@]2(C)O`, the “activity change, negative = inhibition” value was 0.119% [at 28 µM] (inactive).
With `O=C1COC2(CCN(S(=O)(=O)c3ccc(-c4ccc5cccnc5c4)cc3)CC2)CN1C1CC1` the “activity change, negative = inhibition” value was 5.1% (inactive).
In the case of `C=C1CC2C(C)(CCC(=O)O)C(C(C)(C)O)CCC2(C)C2(C(=O)OC)C(=O)C(C)(O)C(=O)C12C` (configuration not stated), the “activity change, negative = inhibition” value is reported as -6.83% [at 28 µM] (inactive).
For `C[C@@H]1O[C@@H](O[C@@H]2[C@@H](O)[C@@H](O)[C@H](O[C@@H]3[C@@H](O)[C@@H](O[C@]4(CO)O[C@H](CO)[C@@H](O)[C@@H]4OC(=O)/C=C/c4ccc(O)cc4)O[C@H](CO)[C@H]3OC(=O)/C=C/c3ccc(O)cc3)O[C@H]2C)[C@H](O)[C@H](O)[C@H]1O`, the “activity change, negative = inhibition” value was -4.96% [at 16.9 µM] (inactive).
With `CC1C(=O)CC2C3C(O)CC(C(=O)O)C12CC3(C)C` (configuration not stated) the “activity change, negative = inhibition” value was -1.02% (inactive).
